From PubChem
Rows were chosen to be rich in hits. Some 7.5% of all compounds tested hit in one or more screens of this group.
NPC1 promoter act = activates the NPC1 promoter; Huh7 NPC1 promoter luciferase reporter, 24 h; Potency, µM (highest dose often 9.22 µM), for inactives: at the top dose activation, most hits filed as activators; hit rate 2.4% among 320,000; note: % of control where 0% means no effect; nearly all actives have a fitted effect of over 60% in size
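Compounds in DMSO were transferred onto Huh7 NPC1-luciferase reporter cells pre-incubated 2 h; after 24 h at 37 °C, Amplite reagent was dispensed and luminescence recorded 10 min later.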
ELG1 genotox = induces genotoxicity in HEK293T cells with luciferase-tagged ELG1; Potency, µM (titrated, usually from 46 µM), without a hit: at the highest dose activity change, positive = activation, most hits filed as activators; HEK293T ELG1-luciferase reporter, luminescence, 16 h; hit rate 1.3% among 330,000; note: % of control where 0% means no effect; nearly all actives have a fitted effect of over 60% in size
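ELG1-luciferase HEK293T cells, 2,000/well; compound pinned in; 16 hr, 37 °C, 5% CO2; ONE-Glo, 30 min RT; luminescence on CCD imager.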
FLuc counter = inhibits or activates purified firefly luciferase, miR-21 counter-screen. hit rate 6.9% among 360,000. AID 588342. P08659. Potency, µM (series often up to 57.5 µM), inactives show at the top dose activity change, negative = inhibition, actives largely listed as inhibitors. purified FLuc, Km substrates, luminescence inhibition;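 note: plate controls were vehicle for no effect and reference inhibitor for full effect; nearly all actives have a fitted effect of over 55% in size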
Target sequence (P08659 whole entry, looked up): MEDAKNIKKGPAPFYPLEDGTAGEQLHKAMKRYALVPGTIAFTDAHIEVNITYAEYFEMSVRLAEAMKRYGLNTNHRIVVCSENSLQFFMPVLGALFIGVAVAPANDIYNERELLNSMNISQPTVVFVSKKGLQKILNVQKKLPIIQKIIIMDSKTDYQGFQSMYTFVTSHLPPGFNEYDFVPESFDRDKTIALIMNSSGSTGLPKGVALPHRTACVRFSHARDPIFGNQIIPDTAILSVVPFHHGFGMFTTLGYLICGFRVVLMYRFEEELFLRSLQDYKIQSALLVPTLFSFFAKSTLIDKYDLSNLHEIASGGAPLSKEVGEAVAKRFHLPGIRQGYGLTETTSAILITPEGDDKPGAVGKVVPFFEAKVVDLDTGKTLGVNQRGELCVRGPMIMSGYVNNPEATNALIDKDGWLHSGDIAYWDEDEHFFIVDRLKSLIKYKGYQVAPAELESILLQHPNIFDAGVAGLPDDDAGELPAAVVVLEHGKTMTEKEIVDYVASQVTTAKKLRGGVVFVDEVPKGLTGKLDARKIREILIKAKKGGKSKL
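Biochemical qHTS of compounds, final roughly 60 µM downward over six points, against 10 nM purified firefly luciferase using Km concentrations of substrates (10 uM D-luciferin, 10 uM ATP) in Tris acetate pH 7.5 buffer; luminescence output.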
SMN2 splice enh = enhancers of SMN2 splice variant expression | hit rate 2.8% among 210,000 | HEK293 SMN2-luciferase splicing reporter, luminescence, 30-36 h | Potency, µM (series often up to 46.1 µM), inactives show top-dose activity change, positive = activation, hits mostly activators; note: % of control where 0% means no effect; nearly all actives have a fitted effect of over 55% in size
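HEK293 cells carry an SMN2 minigene-luciferase reporter in which exon 7 inclusion puts luciferase in frame. Cells were seeded at 2000 cells/well, attached for 10-12 hours, then exposed to compounds for 30-36 hours at 37C before ONE-Glo luminescence.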
KinaseGlo FLuc = counter-screen: inhibitors of Kinase-Glo firefly luciferase. AID 1379. Q27757. Kinase-Glo luciferase, ATP luminescence, 8 min. hit rate 0.28% among 200,000. Potency, µM (highest dose often 38.3 µM), for the others: top-dose activity change, negative = inhibition, actives largely listed as inhibitors; note: % is set by controls: 0 for no effect and ±100 for the full control effect; nearly all actives have a fitted effect of over 60% in size
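Luminescence was the read-out, taken after 8-minute incubation at ambient temperature. Luciferase turned over luciferin with 10 uM ATP in imidazole pH 7.2 buffer containing KCl, MgCl2, Tween 20 and BSA.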
Rab9 prom act = activators of Rab9 promoter; Huh7 Rab9 promoter-luciferase reporter, luminescence, 24 h; Potency, µM (top dose mostly 9.22 µM), without a hit: at the highest dose activation, negative = inhibition, most hits filed as activators; hit rate 2.8% among 320,000; note: % of control where 0% means no effect; nearly all actives have a fitted effect of over 60% in size
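Promoter activation is measured as luciferase luminescence in Huh7 cells stably transfected with a Rab9 promoter–luciferase construct, following 24 h compound exposure at 37 °C and 10 min reagent incubation at ambient temperature.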
* hit, by the source's call; ? = inconclusive; nt = not tested or not shown; [ ] = remark or other dose. Calls come from the whole dose curve; as a rule, active = well fitted curve in the direction sought with a large enough effect; inconclusive = small, poorly fitted or top-dose-only effect, or another doubt; inactive = no such curve, though single readings can be large; an effect the other way counts as inactive or inconclusive. Potency is the fitted concentration of half-maximal effect.

SMILES | NPC1 promoter act | ELG1 genotox | FLuc counter | SMN2 splice enh | KinaseGlo FLuc | Rab9 prom act
COc1ccc2nc(NC(=O)c3cc(S(=O)(=O)N4CCOCC4)ccc3C)sc2c1 | 2% | -4% | 11µM* | -49% | 15% | 1%
CCn1nc(C(=O)OCC(=O)Nc2nc(-c3ccc(OC)cc3)cs2)c2ccccc2c1=O | ? | ? | ? | 10µM* | 3% | ?
COC(=O)c1ccc(N2NC(=O)/C(=C/c3cc(OC)c(O)c(OC)c3)C2=O)cc1 | 2% | 0% | 8.5µM* | nt | nt | -9%[1.84 µM]
O=C(CBr)Nc1c2c(nn1-c1ccccc1)CSC2 | -6% | 1% | 1% | nt | nt | -2%
O=C(N/N=C/c1ccco1)c1ccc(NC(=O)c2ccccc2Cl)cc1 | 1% | -1% | 5% | 2% | 1% | 1%
O=C(c1ccc(Cl)cc1)N1CCCCC(Sc2nnc(-c3ccc4c(c3)OCO4)o2)C1=O (stereo not drawn) | ? | ? | 1.9µM* | -87% | -1% | ?
CC(C)N(Cc1nccn1C)C(=O)CC1C(=O)NCCN1Cc1ccc(F)c(F)c1 (stereo not drawn) | 8% | 4% | 4% | nt | nt | 1%
CCN(CC)c1ccc(NC(=O)Nc2ccc(C(C)=O)cc2)cc1 | 1% | 1% | 0% | 10% | 1% | 4%
CC(=O)Nc1nc2ccc(C(=O)NC3CCCCC3)cc2s1 | -1% | 0% | -17% | -3% | -1% | 2%
O=C(Nc1ccc(N2CCOCC2)c(Cl)c1)c1cc2ccccc2o1 | 3.5µM* | -11% | 8.5µM* | 27% | -5% | 3.2µM*
CCOC(=O)CCSc1nc(C)c2cc(C)ccc2n1 | 16% | 18µM* | 9.5µM* | -6% | -2% | 22%
COc1ccc2[nH]c(=O)c(CN(C)C(=O)c3cccs3)cc2c1 | 1% | 3% | 4% | nt | nt | -1%
CC(C)(C)C1CCc2sc(C(=O)NNC(=O)CCl)cc2C1 (stereo not drawn) | -42% | ? | 4.8µM* | -18% | 7% | -45%
O=C(O)c1ccc(Nc2nc(-c3ccccc3)cs2)cc1 | 0.4µM* | -2% | 0.67µM* | 2.5µM* | 3% | 0.4µM*
COc1cccc(C(=O)/C=C/Nc2ccc(S(=O)(=O)Nc3onc(C)c3C)cc2)c1 | 0% | 13% | 15µM* | 14% | 0% | 12%
CCN(CC)S(=O)(=O)c1cc(C(=O)OCC(=O)Nc2cccc(Br)c2)ccc1F | -1% | 2% | 4% | -15% | -1% | -2%
Cc1cccc(NC(=O)C(=O)NCC(c2cccnc2)N2CCN(Cc3ccccc3)CC2)c1 (stereo not drawn) | nt | nt | -2% | nt | nt | nt
Cc1c(C(=O)N2CCCCC2)oc2ccc(Br)cc12 | ? | ? | 21µM* | nt | nt | ?
O=C(c1ccco1)N1CCC2(CCCN(c3ccncc3)C2)CC1 | nt | nt | nt | -29% | -1% | nt
O=C(O)C(=O)/C(=C\c1ccsc1)c1ccc2ccccc2n1 | 18% | ? | ? | nt | nt | 21%
O=C(CSc1nccn1Cc1ccco1)Nc1ccccc1F | ? | ? | ? | nt | nt | 17%
Cc1cccc(C(=O)N/N=C/c2ccoc2)c1 | 1% | 13% | ? | nt | nt | 23%
c1ccc2nc(-c3nc4ccccc4o3)ccc2c1 | ? | ? | 0.24µM* | nt | 1µM* | 3.2µM*
O=C(NCC1COc2ccccc2O1)c1cc2ccccc2o1 (stereo not drawn) | 8% | 16% | 13µM* | 23% | -1% | 6%
NS(=O)(=O)c1ccc(-c2ccc(/C=N/Nc3ccc(C(=O)O)cc3)o2)cc1 | 5% | 10% | 7.6µM* | nt | nt | 1%
O=C(CSc1n[nH]c(=O)n1Cc1ccco1)c1ccc2c(c1)OCCO2 | 29% | ? | 15µM* | nt | nt | ?
COC(=O)c1ccccc1N=Nc1c(N)n[nH]c1N | 5% | -5% | -14% | nt | nt | 7%
CC(C)Oc1ccc(-c2nc(NCC3CCCO3)c3ccccc3n2)cc1 (stereo not drawn) | -3% | -7% | 9.5µM* | nt | nt | 3%
